Here are results for 64 compounds from PubChem BioAssay AID488835 (Broad Institute, 2010).

SMILES strings stand for the structures. Out of some 1,400 compounds screened, about 140 (10%) were called active.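 Rule for the calls: active = Half-maximal inhibitory dose from the fit at or below ten times the top valid tested dose; inconclusive = Invalid fit, or flat curve showing 30 to 70% inhibition; inactive = the rest.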 Not all results are given here. A call without a number means that no potency is given here. Potency and affinity values are given separately.

For this assay, the target named is Lysine-specific demethylase 4C (Homo sapiens) (UniProt Q9H3R0). The assay can be described thus: inhibition of JMJD2C H3K9me3 demethylation – biochemical, DELFIA europium, cherry-picked samples, dose response (AID 488835).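 Note: signal is the H3K9me2 demethylation product detected by a dimethyl-specific antibody.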 Particulars: GST-JMJD2C(1-420); series mostly up to 6 µM.
Chain of Lysine-specific demethylase 4C (Homo sapiens) (Q9H3R0 1-420 limits assumed): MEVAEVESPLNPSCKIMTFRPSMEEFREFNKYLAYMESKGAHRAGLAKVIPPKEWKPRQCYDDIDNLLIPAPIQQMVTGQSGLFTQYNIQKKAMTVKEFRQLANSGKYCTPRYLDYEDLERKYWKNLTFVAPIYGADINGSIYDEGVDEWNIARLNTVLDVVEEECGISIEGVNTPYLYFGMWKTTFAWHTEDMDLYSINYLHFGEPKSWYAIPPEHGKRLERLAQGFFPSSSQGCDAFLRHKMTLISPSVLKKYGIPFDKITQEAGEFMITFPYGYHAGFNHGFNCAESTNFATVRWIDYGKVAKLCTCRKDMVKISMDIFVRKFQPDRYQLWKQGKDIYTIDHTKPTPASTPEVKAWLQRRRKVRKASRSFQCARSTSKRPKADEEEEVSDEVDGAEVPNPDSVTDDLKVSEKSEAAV
As for `O=C(Nc1nc2c(s1)C(=O)CCC2)c1ccccc1`, the result was inactive.
In the case of `CCCN1C(=O)c2ccc(C(=O)Nc3cc(C)ccc3O)cc2C1=O` it was “inactive”.
In the case of `C[C@H](CO)N1C[C@H](C)[C@@H](CN(C)S(=O)(=O)c2cn(C)cn2)Oc2ccc(NC(=O)C3CC3)cc2C1=O` it was “inactive”; in that of `C[C@H](CO)N1C[C@H](C)[C@H](CN(C)S(=O)(=O)c2ccccc2)Oc2c(NS(C)(=O)=O)cccc2C1=O`, “inactive”; in that of `COC(=O)c1c(-c2cccs2)csc1NC(=O)CN1CCOCC1`, “inactive”.
In the case of `Cc1nc2ccccn2c1C(=O)NCCCN1CCOCC1` it was “inactive”; in that of `O=C(NCCCN1CCOCC1)c1cccc(S(=O)(=O)N2CCc3ccccc3C2)c1`, “inactive”; in that of `Cc1ccc(S(=O)(=O)N2CCOCC2)cc1NC(=O)COC(=O)c1cc(=O)[nH]c2ccccc12`, “inactive”.
Turning to `Cc1c(C(=O)NCc2cccs2)oc2ccccc12`, the call was inactive.
In the case of `Cc1cc(NC(=O)COc2ncnc3sc(C)c(C)c23)no1` it was “inactive”.
`Cn1c(SCC(=O)Nc2cc(S(=O)(=O)N3CCOCC3)ccc2N2CCOCC2)nnc1-c1ccncc1`: the compound was called inactive.
Consider `Cc1ccccc1C(=O)OCCCN=C1NS(=O)(=O)c2ccccc21`, for which the outcome was inactive.
With `O=C(CCc1ccc(S(=O)(=O)NCc2ccccc2)cc1)NCc1ccc2c(c1)OCO2`, the compound was classed as inactive.
In the case of `Cc1noc(C)c1S(=O)(=O)N(C)C[C@H]1Oc2c(NC(=O)Nc3ccccc3)cccc2C(=O)N([C@H](C)CO)C[C@@H]1C` it was “inactive”; in that of `O=C(NN=C1CCCCCCCCCCC1)c1cccc(S(=O)(=O)N2CCOCC2)c1`, “inactive”.
`O=C(CC1NC(=O)NC1=O)Nc1ccccc1` (centres undefined): the result was inactive.
For `Cc1nnnn1/C(=C\c1ccccc1)C(=O)OCC(=O)NC(C)(C)C`, the outcome was inactive.
In the case of `COc1ccc(S(=O)(=O)Nc2ccc3c(c2)C(=O)N([C@H](C)CO)C[C@H](C)[C@H](CN(C)Cc2ccc(C(=O)O)cc2)O3)cc1` it was “inactive”.
In the case of `Cc1noc(C)c1NC(=O)N(C)C[C@H]1Oc2ccc(NC(=O)Cn3cnnn3)cc2C(=O)N([C@H](C)CO)C[C@@H]1C` it was “inactive”.
In the case of `Oc1cc(O)cc(/C=C/c2ccc(O)c(O)c2)c1` it was “inactive”; in that of `CC(=O)OCC1OC(OC2C[C@]3(C)C(CC(O)C4C([C@](C)(CCC=C(C)C)OC5OC(CO)C(O)C(O)C5O)CC[C@]43C)[C@@]3(C)CCC(O)C(C)(C)C23)C(O[C@@H]2OC(C)C(O)C(O)C2O)C(O)C1O` (some centres undefined), “inactive”; in that of `N=C1C(c2nc3ccccc3s2)=C(O)CN1Cc1ccccc1`, “inactive”.
For `CN(C(=O)c1ccccn1)c1nnc(-c2ccccn2)s1`, the compound was classed as inactive.
In the case of `Nc1ccc2oc(-c3ccccn3)nc2c1` it was “inactive”; in that of `O=C(N/N=C/c1nn(-c2ccccc2)cc1-c1ccccc1)c1ccncc1`, “inactive”; in that of `CCCC(=O)Nc1ccc(C(=O)NCC2CCCO2)cc1` (centres undefined), “inactive”.
In the case of `CS(=O)(=O)N(CCc1ccccc1)CC(=O)NCC1CCCO1` (centres undefined), the call was inactive.
In the case of `Cc1cc(C)n(-c2nnc(C)n2/N=C/c2ccco2)n1` it was “inactive”; in that of `O=C(O)c1cc2cc(Cl)ccc2oc1=O`, “inactive”; in that of `O=C(CSc1nc2ccccc2c(=O)n1Cc1ccccc1)NCc1ccco1`, “inactive”.
In the case of `CCOC(=O)Cn1c(=O)cnc2ccccc21` it was “inactive”; in that of `O=[N+]([O-])c1ccccc1/C=C/C=N/n1c(-c2ccc(Cl)cc2)n[nH]c1=S`, “inactive”; in that of `CC(C)(C)n1ncc2c(=O)n(Cc3ccccc3Br)cnc21`, “inactive”.
In the case of `CCN(CC)c1ccc(C(=O)OCC(=O)N2CCCC2)cc1` it was “inactive”; in that of `O=C(OCC(=O)N1CCCC1)c1ccc(S(=O)(=O)Nc2ccccc2)cc1`, “inactive”; in that of `C[C@H](CO)N1C[C@H](C)[C@@H](CN(C)C(=O)NC2CCCCC2)Oc2c(NC(=O)c3ccncc3)cccc2C1=O`, “inactive”.
`CCC(=O)N1c2ccc(S(=O)(=O)CCC(=O)NCCC3=CCCCC3)cc2CC1C` (centres undefined): the compound was classed as inactive.
As to `Brc1ccc(-c2csc(N3CCc4ccccc4C3)n2)cc1`, the call was inactive.
In the case of `O=C(N/N=C/c1ccc([N+](=O)[O-])o1)c1cn(-c2ccccc2)nc1-c1ccc(F)cc1` it was “inactive”; in that of `COc1ccc(-n2c(C)cc(/C=N/Nc3nnc(C)n3N)c2C)cc1`, “inactive”.
In the case of `Cc1cccc(C)c1NC(=S)NN(Cc1ccccc1)c1ccccc1` it was “inactive”.
In the case of `CCN(CC)CCCOc1ccc(C)cc1Br` it was “inactive”; in that of `O=C(C1CCC1)N(CCc1ccccc1)Cc1nc2ccccc2c(=O)[nH]1`, “inactive”.
For `O=C(Nc1ccc(Cl)cc1)N1CCN(c2ccccc2)CC1`, the compound was called inactive.
As for `COc1ccc(NC(=S)N2CCC(C(=O)N3CCCCCC3)CC2)cc1`, the call was inactive.
In the case of `COc1ccc(C(C(C(=O)c2ccco2)N2CCOCC2)N2CCOCC2)cc1` (centres undefined) it was “inactive”.
As for `CCN1C(=O)C(C(=O)Nc2ccc(OC)cc2)C2CC1(C)Oc1ccccc12` (centres undefined), the result was inactive.
As for `COc1ccc(CC(=O)Nc2ccc(S(=O)(=O)N(C)C)cc2)cc1OC`, the compound was called inactive.
For the compound `Cc1onc(-c2c(F)cccc2Cl)c1C(=O)N1CCN(S(C)(=O)=O)CC1`, the call was inactive.
Regarding `N/C(=N\OC(=O)COc1cc(Cl)c(Cl)cc1Cl)c1ccncc1`, the compound was classed as inactive.
In the case of `CN(C)S(=O)(=O)c1cccc(NC(=S)NCc2ccc3c(c2)OCO3)c1` it was “inactive”; in that of `C=CCNC(=S)Nc1ccc(N2CCOCC2)c(S(=O)(=O)Nc2ccccc2Cl)c1`, “inactive”; in that of `O=C(NCc1cccc(F)c1)C1CCN(S(=O)(=O)Cc2ccccc2)CC1`, “inactive”.
As to `COc1ccc(S(=O)(=O)N2CCC(C(=O)N3CCc4ccccc4C3)CC2)cc1`, the compound was classed as inactive.
In the case of `COc1ccc(C2CC(=O)C=C(NNS(=O)(=O)c3ccc(C)cc3)C2)cc1` (centres undefined) it was “inactive”; in that of `COCCn1nnnc1C(C(C)C)N1CCCC(C)C1` (centres undefined), “inactive”; in that of `CCc1ccc(S(=O)(=O)Nc2nnc(N)s2)cc1`, “inactive”.
As to `COc1ccc(NS(=O)(=O)c2cccc(C(=O)OCC(=O)Nc3cc(C)on3)c2)cc1`, the call was inactive.
As to `O=C(NCCNc1ccc([N+](=O)[O-])cc1C(F)(F)F)c1ccccc1`, the result was inactive.
In the case of `COC(=O)COc1ccc(S(=O)(=O)N2CCOCC2)cc1C` it was “inactive”.
In the case of `COc1ccccc1C(c1nnnn1Cc1ccccc1)N1CCN(C2CCCC2)CC1` (centres undefined), the compound was classed as inactive.
In the case of `C/C=C(\C)c1nnc(NC(=O)C(C)C)s1` it was “inactive”; in that of `CCOC(=O)N1CCN(C(=S)NC(=O)c2ccc(F)cc2)CC1`, “inactive”; in that of `COc1ccc(-c2nn(-c3ccccc3)cc2CNC(C)Cn2cncn2)c(F)c1` (centres undefined), “inactive”.
